Screening data deposited in PubChem BioAssay by The Scripps Research Institute Molecular Screening Center.
A selection: hits, their analogues and other compounds. The true share with any hit is near 4.8%.
hgDAF12 agonist = agonists of H. glycines DAF-12 nuclear receptor; HEK293 GAL4-hgDAF12 UAS-luciferase reporter, agonist luminescence; normalized to butyrate control; activation, % at 6.8 µM; 370,000 compounds, 1.8% hits; AID 687014;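 active = activation above a cutoff set at the mean of all screened compounds plus 3 SD, cut at about 10% in these data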
hcDAF-12 act = activators of H. contortus DAF-12 nuclear receptor. HEK293 hcDAF-12 lit1-tk-luc reporter, luminescence; 0% DMSO, 100% Δ7-dafachronic acid. activation, % at 6.8 µM. 370,000 compounds, 1.4% hits. AID 652067;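 active = activation above the mean of all tested compounds plus 3 SD, cut at about 5.5% in these data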
ssDAF-12 act = S. stercoralis DAF-12 activation, primary screen; HEK293 ssDAF-12/GRIP1 lit1-tk-luc reporter, luminescence; % of 3 µM dafachronic acid response; activation, % at 6.8 µM; 370,000 compounds, 1% hits;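 active = activation above the mean over all tested compounds plus 3 SD, cut at about 0.9% in these data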
DAX1 inh-1 = NR0B1 (DAX1) inhibition | P51843 | HEK293 Gal4-DAX1 luciferase reporter, luminescence | inhibition, % at 6.75 µM | 340,000 compounds, 0.99% hits | AID 504766;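 active = inhibition above the mean over all tested compounds plus 3 SD, cut at about 4.2% in these data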;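 also: inhibition shows as a rise in luminescence from relieved DAX1 repression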
Target sequence (P51843 207-470 limits assumed): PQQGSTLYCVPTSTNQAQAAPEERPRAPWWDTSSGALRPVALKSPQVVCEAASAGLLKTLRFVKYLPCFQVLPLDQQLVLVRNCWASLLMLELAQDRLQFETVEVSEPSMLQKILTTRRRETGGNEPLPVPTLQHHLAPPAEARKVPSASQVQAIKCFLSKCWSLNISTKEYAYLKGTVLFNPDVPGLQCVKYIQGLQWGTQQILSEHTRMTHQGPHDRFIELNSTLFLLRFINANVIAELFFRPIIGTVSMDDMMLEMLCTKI
DAX1 inh-2 = blocks DAX1 repression of SF-1 activated StAR promoter | HEK293T StAR-luciferase reporter, SF-1/DAX-1 repression relief | inhibition, % at 6.8 µM | 370,000 compounds, 1.1% hits;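 active = inhibition above the mean over all tested compounds plus 3 SD, cut at about 3.6% in these data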;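 also: higher inhibition means more luminescence from relief of DAX-1 repression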
SMARCA2 act = SMARCA2 function activation, primary screen | MG213 cells, MMTV-luciferase reporter, dexamethasone, overnight | activation, % at 9.1 µM | 370,000 compounds, 1% hits | AID 652017; in the data active = activation above about 7.8%
LXR ag = counter-screen for hcDAF-12 agonists: agonists of human LXR-beta; shares compounds with hcDAF-12 act; HEK293 Gal4-LXR tk-luc reporter, luminescence, 24 h; normalized: DMSO 0%, positive control 100%; activation, % at 6.8 µM; 3,400 tested, under 10 active;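 active = mean percent activation of the reporter above a cutoff set as the average over tested compounds plus their standard deviation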
hcDAF12 ag = hcDAF-12 agonism, confirmation assay; shares compounds with hcDAF-12 act; 3,400 compounds, 61% hits; activation, % at 6.8 µM; HEK293 hcDAF-12 lit1-tk-luc reporter, luminescence; % of Δ7-dafachronic acid response;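 active = mean activation across triplicate tests above the threshold derived from the earlier primary screen, cut at about 5.5% in these data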
hgDAF12 conf = hgDAF-12 agonism, confirmation assay; shares compounds with hgDAF12 agonist; HEK293 GAL4-hgDAF12 luciferase reporter, agonist mode; percent of butyrate response; activation, % at 6.8 µM; 3,300 compounds, 80% hits; AID 743050;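 active = mean activation over triplicate wells above the hit cutoff derived from the earlier primary screen, cut at about 11% in these data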
LXR ag 2 = activates human LXR-beta, counter-screen for DAF-12 agonists; shares compounds with hgDAF12 agonist; HEK293 Gal4-LXR luciferase reporter, 24 h; activation, % at 6.8 µM; 3,300 tested, under 10 active;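 active = mean activation of the triplicate above a set limit carried over from the primary screen, none filed active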
Hits are given with their value; 0 = inactive; - = no result given.

SMILES | hgDAF12 agonist | hcDAF-12 act | ssDAF-12 act | DAX1 inh-1 | DAX1 inh-2 | SMARCA2 act | LXR ag | hcDAF12 ag | hgDAF12 conf | LXR ag 2
c1ccc(-c2nnc3n2N=C(c2ccc4c(c2)OCO4)CS3)nc1 | 0 | 0 | 0 | 0 | 0 | 0 | - | - | - | -
O=C(N[C@@H](Cc1ccccc1)C(=O)N1CCC2CCN(S(=O)(=O)c3ccccc3)CC21)[C@@H]1CCCN1 (stereo not given in full) | 0 | 0 | 0 | - | 0 | 0 | - | - | - | -
CN(C)CCNC(=O)c1ccccc1 | 0 | 0 | 0 | 0 | 0 | 0 | - | - | - | -
Cn1c(NCc2c[nH]c3ccccc23)nc2ccccc21 | 16 | 16 | 1.7 | 0 | 0 | 0 | 0 | 15 | 25 | 0
Clc1ccc(-c2nnc(-c3cccc4ccccc34)o2)cc1 | 0 | 0 | 0 | 0 | 0 | 0 | - | - | - | -
COC(=O)[C@]12C[C@H](CC(=O)NCCc3ccccc3OC)C(=O)N(Cc3ccco3)C1=C[C@H](C(C)(C)C)O[C@@H]2C | 0 | 0 | 0 | - | 0 | 0 | - | - | - | -
COc1cccc(CNC(=O)c2cccc(NC(=O)C3=C(C)OCCS3)c2)c1 | 0 | 0 | 0 | 0 | 0 | 0 | - | - | - | -
CC(=NC1CCCCC1)C1=C(O)c2ccccc2C1=O | 16 | 8.1 | 0 | 0 | 4.2 | 0 | 0 | 5.8 | 15 | 0
CN1CCSc2ccc(C(=O)Nc3cccc(F)c3)cc21 | 24 | 11 | 2.0 | 7.4 | 3.8 | 0 | 0 | 8.3 | 25 | 0
Brc1ccc(Nc2nc(-c3cccnc3)cs2)cc1 | 23 | 8.0 | 0 | 0 | 0 | 0 | 0 | 11 | 13 | 0
CC(C)N1CCN(Cc2ccc(-c3ccccc3)cc2)CC1CCO (stereo not given) | 0 | 0 | 0 | 0 | 0 | 0 | - | - | - | -
CC(C)(C)c1ccc(-c2nnc(SCC(=O)c3ccc([N+](=O)[O-])cc3)n2-c2ccc(Cl)cc2)cc1 | 0 | 0 | 0 | - | 0 | 0 | - | - | - | -
C=CCn1c(SCC(=O)Nc2ccc(-c3nc4ccc(C)cc4s3)cc2)nnc1-c1ccccc1 | 18 | 7.2 | 0 | 0 | 4.5 | 0 | 0 | 0 | 0 | 0
O=C(Nc1ccc2c(c1)OCO2)c1ccc2c(c1)OCO2 | 14 | 7.3 | 2.1 | 0 | 0 | 0 | 0 | 9.3 | 15 | 0
COc1ccc2c(c1)CCc1c-2n[nH]c1C(=O)NCCC(C)C | 15 | 6.8 | 0 | 0 | 4.0 | 0 | 0 | 0 | 17 | 0
Cc1ccc(Nc2n[nH]c(C)c2[N+](=O)[O-])cc1C | 19 | 11 | 1.0 | 0 | 4.4 | 0 | 0 | 6.3 | 22 | 0
C=CCn1c(Br)nc2c1c(=O)[nH]c(=O)n2C | 0 | 0 | 0 | 0 | 0 | 0 | - | - | - | -
COc1cc(C(=O)OCC(=O)Nc2cccc(S(=O)(=O)N3CCCC3)c2)ccc1OCC(C)C | 0 | 0 | 0 | 0 | 0 | 0 | - | - | - | -
Cc1ccnc(Nc2nc3ccccc3o2)n1 | 21 | 10 | 0 | 0 | 6.5 | 0 | 0 | 6.6 | 0 | 0
COC(=O)[C@]12C[C@H](CC(=O)N3CCC(c4ccccc4)CC3)C(=O)N(CCC3=CCCCC3)C1=C[C@H](C(C)(C)C)O[C@@H]2C | 0 | 0 | 0 | - | 0 | 0 | - | - | - | -
COc1ccc(/C=C(\C#N)C(=O)Nc2cc(S(=O)(=O)N3CCOCC3)ccc2N2CCCC2)cc1 | 0 | 0 | 0 | 0 | 0 | 0 | - | - | - | -
Cc1ccc(-c2csc(NC(=O)/C=C/c3ccco3)c2C(=O)O)cc1 | 14 | 11 | 0 | 0 | 0 | 0 | 0 | 6.0 | 11 | 0
COC1=C/C(=C/c2c(O)c(C#N)c3ccccn23)C=CC1=O | 14 | 11 | 0.9 | 0 | 0 | 0 | 0 | 0 | 11 | 0
Cc1cccc(/C=C(\C(=O)C(=O)O)c2ccc3ccccc3n2)c1 | 21 | 11 | 1.8 | 0 | 0 | 0 | 0 | 8.1 | 14 | 0
CC(=O)Nc1ccc(NC(=O)COC(=O)c2c(-c3ccccc3)noc2C)cc1 | 0 | 0 | 0 | 0 | 0 | 0 | - | - | - | -
CCN(CC)c1ccc(C(=O)Nc2cccc(F)c2)cc1 | 15 | 7.2 | 0 | 0 | 0 | 0 | 0 | 0 | 19 | 0
